Assay outcomes deposited in PubChem BioAssay by National Center for Advancing Translational Sciences (NCATS).
The list is not random: actives were taken first. Their share in the collection is about 1.9%.
Pin1 inh = human Pin1 inhibition; Q13526; Pin1 FP peptide displacement, HiFluor488, 10 min; Potency, µM (doses to about 115 µM), for inactives: at the highest dose activity, negative = inhibition, hits mostly inhibitors; hit rate 0.009% among 390,000; AID 504891; active means well fitted inhibition curve with a large enough effect in the polarisation, with a control signal flat, not every such curve was filed as active; inconclusive means small, poorly fitted or top-dose-only effect, or effect the other way, or a change in a side signal; inactive means no such curve, though single readings can be large or run the other way; the % refers to the polarisation; further: potency means the concentration at half of the fitted maximal effect; on the % scale 0 is the no-effect control and ±100 the full control effect
USP2a inh = USP2a (human) protease inhibition. O75604. USP2 core, Ub-CHOP2 coupled fluorogenic reporter, 485/531. Potency, µM (series often up to 38.3 µM), without a hit: at the top dose activity change, negative = inhibition, usual class: inhibitors. hit rate 0.01% among 330,000;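 further: potency means the concentration at half of the fitted maximal effect; plate controls were DMSO wells for no effect and full inhibition by NEM control for full effect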
Target sequence (O75604 whole entry, looked up): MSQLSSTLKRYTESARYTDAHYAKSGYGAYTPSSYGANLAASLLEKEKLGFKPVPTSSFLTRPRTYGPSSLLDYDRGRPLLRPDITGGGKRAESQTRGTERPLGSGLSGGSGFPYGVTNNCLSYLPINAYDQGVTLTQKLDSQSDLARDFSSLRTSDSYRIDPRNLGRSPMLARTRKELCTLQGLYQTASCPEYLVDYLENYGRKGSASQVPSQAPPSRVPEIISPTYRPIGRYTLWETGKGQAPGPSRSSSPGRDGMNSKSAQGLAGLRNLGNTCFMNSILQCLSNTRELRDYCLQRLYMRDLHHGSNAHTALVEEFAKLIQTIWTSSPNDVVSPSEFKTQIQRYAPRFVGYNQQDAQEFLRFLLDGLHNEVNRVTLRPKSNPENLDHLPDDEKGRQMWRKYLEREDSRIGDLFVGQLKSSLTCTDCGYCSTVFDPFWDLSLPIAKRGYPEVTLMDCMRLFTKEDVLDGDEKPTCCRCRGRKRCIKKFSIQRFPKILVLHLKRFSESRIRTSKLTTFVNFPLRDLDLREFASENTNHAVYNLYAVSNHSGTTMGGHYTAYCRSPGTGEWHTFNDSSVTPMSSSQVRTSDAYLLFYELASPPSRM
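Deubiquitinase activity read as fluorescence (485/531 nm) after Ub-CHOP2 cleavage activates the enterokinase reporter on its substrate; USP2 core 10nM, Ub-CHOP2 and substrate 25nM each, 30min compound preincubation then 60min RT; data normalized to NEM, curves fitted.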
PKM2 activator = activators of human pyruvate kinase M2. purified PKM2, Kinase-Glo ATP luminescence, activation; response scale: 0% is enzyme alone, no compound. Potency, µM (series often up to 57.5 µM), inactives show at the highest dose activation, most hits filed as activators. hit rate 0.34% among 260,000. AID 1631; further: potency means the concentration at half of the fitted maximal effect; on the % scale 0 is the no-effect control and ±100 the full control effect; nearly all actives have a fitted effect of over 55% in size
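hPK-M2, >95% pure; 0.1 mM ADP / 0.5 mM PEP final; imidazole pH7.2 buffer w/ 7 mM MgCl2, 50 mM KCl; 1 h RT; Kinase-Glo lum. Intermediate enzyme activity for dual inhibitor/activator qHTS.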
a7 integrin act = activates integrin-mediated alleviation for muscular dystrophy; hit rate 0.064% among 350,000; Potency, µM (doses to about 38.3 µM), for inactives: top-dose activation, most hits filed as activators; alpha7betagal myoblasts, beta-gal FDG fluorescence, 48 h; AID 624291;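 further: potency means the concentration at half of the fitted maximal effect; 100% = response of the positive control SU9516; nearly all actives have a fitted effect of over 60% in size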
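alpha7betagal+/- myoblasts (passage 13, 250/well) treated 48 h at 37C with compounds at 1:260 dilution of DMSO stock. Lysed, then beta-galactosidase activity read as FDG fluorescence (ex 480/em 540) after 30 min, with pre-read for autofluorescence.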
IL-2 act = activators of IL-2 | IL-2 activation reporter assay, cell-based qHTS; stimulated with anti-CD3/CD4/CD28 beads; in transgenic mouse T cells | activation, % (series mostly up to about 46 µM) | hit rate 0.065% among 360,000 | AID 652025; in the data active means activation above about 50%; inconclusive means mostly about 30% to 49%; further: 0% is about no effect
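Unstimulated transgenic mouse T cells; 60-min compound exposure; bead-based TCR/CD4/CD28 stimulation; 18 h culture, 37 degrees C; dual fluorescence (EGFP, DsRed) plate cytometry.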
ClpP mod = qHTS Assay for Activators of ClpP | purified B. subtilis ClpP, FRET peptide cleavage, 20 min | hit rate 1.9% among 340,000 | Potency, µM (highest dose often 57.5 µM), for inactives: at the top dose activity change, negative = active | ATP-dependent Clp protease proteolytic subunit (Bacillus subtilis (strain 168)), P80244; active means well fitted falling curve with a large enough effect; inconclusive means small, poorly fitted or top-dose-only effect; inactive means no such curve, though single readings can be large or run the other way; further: potency means the concentration at half of the fitted maximal effect; the source files actives as falling curves though it sought activators and does not explain the sign; nearly all actives have a fitted effect of over 65% in size
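FRET quenching reversal measured ClpP activation: 10 microg/mL B. subtilis ClpP at pH 8 with the FRET-FV decapeptide, read at 430 nm after 320 nm excitation. The 20-min minus 0-min signal was scaled between DMSO/no-enzyme wells and ADEP (5.8 microM final).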
The depositor's hits bear a star; ? = inconclusive; · = no result shown; [ ] = another dose, or the depositor's remark. Unless noted, the call rests on the fitted dose curve; in most records, active means well fitted curve in the direction sought with a large enough effect; inconclusive means small, poorly fitted or top-dose-only effect, or another doubt; inactive means no such curve, though single readings can be large; an effect the other way counts as inactive or inconclusive.

SMILES	Pin1 inh	USP2a inh	PKM2 activator	a7 integrin act	IL-2 act	ClpP mod
CC(C)Cn1cc(C(=O)NCCCN2CCCC2=O)c2c3ccccc3n(C)c2c1=O	-1%	-1%	1%	-14%[7.66 µM]	2	16µM*
c1cncc(CSc2nnc3ccc(-c4cccs4)nn23)c1	-4%	-9%	25µM*	-8%	2	-4%
COc1cccc2c(Cl)c(CC=C(Cl)Cl)c(C)nc12	7%	-1%	-6%	2%	0	10µM*
O=C(NCCc1ccccc1)c1ccc(S(=O)(=O)N2CCCCC2)cc1	·	·	·	-15%	-1	-2%
CCOC(=O)CSc1nc(N)c(C#N)c(-c2cccs2)c1C#N	?	1%	1%	17%	1	-16%
COc1ccc(C2C(C(=O)c3ccco3)=C(O)C(=O)N2CCCn2ccnc2)c(OC)c1 (stereo not given)	0%	-1%	3%	0%	0	-2%
COC(=O)c1cc2n(n1)CCN(Cc1cccc(OC)c1)C2=O	2%	-1%	20µM*	15%	3	·
CCCCn1c(NS(=O)(=O)c2ccc(C)cc2)c(S(=O)(=O)c2ccccc2)c2nc3ccccc3nc21	-13%	1%	12%	-29%	0	25µM*
Cc1ccc(S(=O)(=O)c2nnn3c2nc(N2CCCCC2)c2sccc23)cc1	1%	·	·	·	·	-6%
COc1ccc(-c2nc3cc(NC(=O)Cc4ccc(OC)c(OC)c4)ccc3o2)cc1	0%	?	2%	1%	-2	14µM*
CCOc1ccc2c(c1)C(C)=CC(C)(C)N2C(=O)Nc1ccccc1	-14%	0%	22%	-5%	-1	28µM*
CC(C)(C)OC(=O)NCCCCCc1nnc(SCC(=O)Nc2cccc(Cl)c2)o1	1%	5%	25µM*	-22%	1	-2%
Cc1cc(C)n2cc(CSc3nnnn3-c3ccccc3)nc2n1	-5%	3%	8.9µM*	15%	-1	-18%
Cc1ccnc(NC(=O)CS(=O)(=O)Cc2ccccc2)c1	-5%	-2%	-3%	12%	-1	-12%
C=CCOC(/C=C/c1ccccc1)CC (stereo not given)	2%	·	·	·	·	·
COc1ccc2[nH]c(=O)c(CN(CCO)C(=O)NCc3ccccc3)cc2c1	1%	·	6%	21%	-2	25µM*
CCCC(=O)OCC(=O)NCc1ccc(Cl)cc1	3%	2%	·	6%	0	·
CCOc1ccc2nc(NCCNC(=O)Nc3cccc(C)c3)c(C#N)cc2c1	4%	1%	-3%	0%	1	16µM*
Cc1cc(C)n2ncc(C(=O)NCC(C)C)c2n1	-1%	·	·	·	·	·
COc1ccc(S(=O)(=O)N2CCCC2C(=O)Nc2nnc(-c3cccnc3)s2)cc1 (stereo not given)	2%	-1%	-2%	-14%	0	28µM*
Fc1ccccc1N=C1NN=C(c2ccccc2)CS1	4%	0%	-1%	-63%	-1	10µM*
COc1cc2cc(C#N)c(SCC(=O)N3CCOCC3)nc2cc1OC	0%	0%	4%	-6%	0	-27%
CCC1CN(C(=O)N2CCC(C(=O)NCCc3cc(OC)ccc3OC)CC2)c2ccccc2O1 (stereo not given)	5%	·	·	·	·	-6%
CC1Cc2ccccc2N1C(=O)c1ccc(F)c(S(=O)(=O)N2CCOCC2)c1 (stereo not given)	0%	3%	·	3%	0	28µM*
C1=Nc2ccccc2/C1=C/c1c[nH]c2ccccc12	·	·	·	·	·	-17%
COc1cc2nc(N3CCCCC3)nc(NC3CCN(Cc4ccccc4)CC3)c2cc1OC	·	·	·	·	·	4%
CC(=O)Nc1sc2c(c1-c1nccs1)CCNC2	25%	·	·	·	·	·
COc1ccc(CCNC(=O)c2ccc3c(c2)c(C)c(C)n3Cc2ccc(F)cc2)c(OC)c1OC	15%	·	·	·	·	25µM*
